These results are taken from PubChem BioAssay (NCATS).

In experiment [1] the test system is Zika virus NS2B-NS3 protease (linked construct). Kind of experiment: Primary screen NINDS Rhodamine qHTS for Zika virus inhibitors (AID 1347160). Further: nearly all actives have a fitted effect of over 55% in size. Summed up:
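In 10 mM Tris-HCl pH 8.0 containing 0.01% Tween 20, linked NS2B-NS3 protease (25 nM final) is exposed to test compounds for 15 min. Cleavage of 1.5 microM Rhodamine110 substrate is tracked by fluorescence over 15 min.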

Experiment [2] addresses Calcium and integrin-binding protein 1 (Homo sapiens) (UniProt Q99828). Nature of the experiment: Primary qHTS for Identification of Calcium Integrin Binding Protein 1 (CIB1) Competitor (AID 1508620).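 Further: GST tagged CIB1 binding a fluorescein labelled alphaIIb integrin peptide tracer; top concentration of the series differs between compounds; on the % scale 0 is the no-effect control and ±100 the full control effect.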 A digest of the protocol:
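Fluorescence polarization competition: GST-tagged CIB1 (1 uM final) preincubated with compound 15 min at room temperature, then FITC-labelled alphaIIb peptide (100 nM final) added. After 15 min at room temperature, polarization read at Ex 480/Em 540.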
In general terms: In qHTS, concentration-response curves come from the screen itself.

Experiment [3] deals with Glutathione peroxidase 1 (Homo sapiens) (UniProt P07203). Kind of experiment: Primary qHTS Assay for Inhibitors of Recombinant Selenoprotein Glutathione Peroxidase 1 (GPX1) (AID 1845191). Further: nearly all actives have a fitted effect of over 65% in size. A digest of the protocol: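 GR-coupled assay: compounds preincubated 30 min at room temperature with GPX1, then reaction started with CHP; final 10 nM GPX1, 1 mM GSH, 0.5 mM CHP, 0.5 mM NADPH, 100 nM GR, 0.01% BSA, pH 7.5 Tris buffer. NADPH fluorescence (340/450 nm) read at 0 and 15 min.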
Glutathione peroxidase 1 (Homo sapiens), sequence (P07203 whole entry, looked up): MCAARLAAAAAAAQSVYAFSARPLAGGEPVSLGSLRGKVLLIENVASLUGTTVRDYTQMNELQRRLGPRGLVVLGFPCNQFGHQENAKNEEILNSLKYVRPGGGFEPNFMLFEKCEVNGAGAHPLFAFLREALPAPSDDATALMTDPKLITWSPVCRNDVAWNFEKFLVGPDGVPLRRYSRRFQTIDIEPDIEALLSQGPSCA

Experiment [4] deals with Phospholipid hydroperoxide glutathione peroxidase GPX4 (Homo sapiens) (UniProt P36969). Nature of the experiment: Primary qHTS Assay for Inhibitors of Recombinant Selenoprotein Glutathione Peroxidase 4 (GPX4) (AID 1845192). Further: nearly all actives have a fitted effect of over 65% in size. A digest of the protocol:
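GR-coupled assay: recombinant GPX4 preincubated 30 min with compound at room temperature; final 200 nM GPX4, 1 mM GSH, 0.5 mM cumene hydroperoxide, 0.5 mM NADPH, 100 nM GR, 0.01% BSA, pH 7.5 Tris. NADPH fluorescence (340/450 nm) read at 0 and 15 min.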

Experiment [5] concerns the target Luciferin 4-monooxygenase (Photinus pyralis) (UniProt P08659). Kind of experiment: Primary firefly luciferase (FLuc) qHTS assay for identification of artifact compounds. (AID 1845220). Further: nearly all actives have a fitted effect of over 60% in size. The settings on record: outcome: dose series up to 54.1 µM unless noted. A digest of the protocol: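 Titrated compounds were incubated 15 min at RT, protected from light, with luciferin and ATP at 10 uM; reaction started with 10 nM FLuc, luminescence imaged at 5 min, and concentration-response fitted by Hill equation.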

Experiment [6] is described as follows: Primary fluorescence-based thiol-reactive (MSTI) qHTS assay for identification of artifact compounds. (AID 1845221). Further: nearly all actives have a fitted effect of over 65% in size. Further: potency means the concentration at half of the fitted maximal effect. Summed up:
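Compounds were incubated 1 h at room temperature in the dark with the MSTI probe (4 uM) in PBS pH 7.4, 2% DMSO. Signals were normalized between Acetyl-MSTI and MSTI.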

Experiment [7] concerns Nanoluciferase (engineered Oplophorus gracilirostris luciferase). Nature of the experiment: Primary Nanoluciferase (NLuc) qHTS assay for identification of artifact compounds. (AID 1845222).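 Further: NLuc secreted into diluted conditioned medium of S16 cells; 0% = DMSO and -100% = no enzyme.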 A digest of the protocol:
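qHTS format, against NLuc in S16 cell-conditioned medium. Nano-Glo substrate 1:100 was added after 15 min at room temperature. Luminescence was taken after a further 5 min.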

For a further experiment, the system named is CRL-7250. Kind of experiment: Cytotoxic Profiling of Annotated Libraries Using Quantitative High-Throughput Screening (AID 1296008). Further: nearly all actives have a fitted effect of over 60% in size. Further: potency means the concentration at half of the fitted maximal effect. On max response: on the % scale 0 is the no-effect control and ±100 the full control effect. The settings on record: Five cell lines viability, CellTiter-Glo ATP luminescence, 48-72 h; max response: hits give low values. Summed up:
(§1)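 Cells exposed to compounds for 48 or 72 hr at 37 degrees Celsius. Viability read as ATP-coupled luminescence with CellTiter-Glo after 10 min at room temperature.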
In general terms: ATP-based viability assays read luminescence as a measure of living cells.

For another experiment, the system named is NIH3T3. The experiment is described as above. The settings on record: Five cell lines viability, CellTiter-Glo ATP luminescence, 48-72 h; max response: hits give low values. Summed up: as §1
The subject of another experiment is C33A. Kind of experiment: Primary qHTS to identify gynecologic anti-cancer compounds using libraries of approved drugs and bioactive compounds (AID 1345084). Further: on the % scale 0 is the no-effect control and ±100 the full control effect; nearly all actives have a fitted effect of over 55% in size. The settings on record: Gynecologic cancer cell panel viability, ATPlite luminescence, 48 h; series mostly up to 57.5 µM. Summed up: (§2)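 Luminescence from the ATPlite ATP-monitoring reagent indicates viable cell number; lower signal means cytotoxicity. Cells received compound 16 h after seeding and were exposed for 48 h across five concentrations.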

The next experiment has as its system CAOV3. Described as above. The conditions noted are these: Gynecologic cancer cell panel viability, ATPlite luminescence, 48 h; series mostly up to 57.5 µM. A digest of the protocol:
as §2

Another experiment relates to CASKI. The experiment is described as above. The settings on record: Gynecologic cancer cell panel viability, ATPlite luminescence, 48 h; series mostly up to 57.5 µM. Summed up:
as §2

For the next experiment, the system named is Es-2. Described as above. The settings on record: Gynecologic cancer cell panel viability, ATPlite luminescence, 48 h; series mostly up to 57.5 µM. Summed up: as §2
In a further experiment the test system is Hek293T. The description is as above. The conditions noted are these: Gynecologic cancer cell panel viability, ATPlite luminescence, 48 h, control line for the selectivity index; series mostly up to 57.5 µM. A digest of the protocol: as §2
Another experiment concerns JEG-3. The experiment is described as above. The settings on record: Gynecologic cancer cell panel viability, ATPlite luminescence, 48 h; series mostly up to 57.5 µM. Summed up: as §2
For a further experiment, the system named is OV90. The description is as above. The conditions noted are these: Gynecologic cancer cell panel viability, ATPlite luminescence, 48 h; series mostly up to 57.5 µM. Summed up: as §2
The subject of the next experiment is PA-1. Described as above. The settings on record: Gynecologic cancer cell panel viability, ATPlite luminescence, 48 h; series mostly up to 57.5 µM. A digest of the protocol: as §2
A further experiment concerns Tov-21-G. The description is as above. The conditions noted are these: Gynecologic cancer cell panel viability, ATPlite luminescence, 48 h; series mostly up to 57.5 µM. A digest of the protocol:
as §2

A further experiment concerns Tov112D. The experiment is described as above. The conditions noted are these: Gynecologic cancer cell panel viability, ATPlite luminescence, 48 h; series mostly up to 57.5 µM. A digest of the protocol: as §2
Experiment [8] concerns Zika virus NS2B-NS3 protease (unlinked complex). Nature of the experiment: Primary screen GU Rhodamine qHTS for Zika virus inhibitors: Unlinked NS2B-NS3 protease assay (AID 1347159). Further: on the % scale 0 is the no-effect control and ±100 the full control effect; nearly all actives have a fitted effect of over 60% in size. A digest of the protocol:
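Percent inhibition derives from the 15-min fluorescence change (ex 480, em 540 nm), normalized to no-enzyme and no-inhibitor wells. Reactions contained 25 nM NS2B-NS3 complex and 1.5 microM substrate in 10 mM Tris-HCl pH 8.0.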

A number with no mark means an inactive call. Inconclusive results are not listed. Activity calls are given as the source filed them. The call rests on the fitted dose curve; in most records, active means well fitted curve in the direction sought with a large enough effect; inconclusive means small, poorly fitted or top-dose-only effect, or another doubt; inactive means no such curve, though single readings can be large; an effect the other way counts as inactive or inconclusive.

Calcium and integrin-binding protein 1 (Homo sapiens), sequence (Q99828 whole entry, looked up): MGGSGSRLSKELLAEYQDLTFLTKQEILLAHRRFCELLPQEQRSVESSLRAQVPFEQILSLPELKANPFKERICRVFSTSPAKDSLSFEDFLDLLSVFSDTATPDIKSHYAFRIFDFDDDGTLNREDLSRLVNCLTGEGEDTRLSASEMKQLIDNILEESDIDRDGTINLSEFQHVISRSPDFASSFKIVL
Phospholipid hydroperoxide glutathione peroxidase GPX4 (Homo sapiens), sequence (P36969 whole entry, looked up): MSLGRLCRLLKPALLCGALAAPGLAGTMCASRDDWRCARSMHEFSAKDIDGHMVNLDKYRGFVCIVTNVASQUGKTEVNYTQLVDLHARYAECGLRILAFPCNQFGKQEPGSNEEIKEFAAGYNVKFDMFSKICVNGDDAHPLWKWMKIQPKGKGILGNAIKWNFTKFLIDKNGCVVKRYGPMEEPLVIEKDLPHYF

As to `CC12Cc3cn[nH]c3C=C1CCC1C2CCC2(C)C1CCC2(C)O` (centres undefined), the Potency entry in [1], in experiment [2], in experiment [3], in experiment [4], in experiment [6] and in [7] was “inactive” throughout. Moreover, the Potency result in the experiment with C33A, in the experiment on CAOV3, in the experiment with CASKI, with Es-2, with Hek293T and in the experiment on JEG-3 was “inactive” each time. Moreover, the Potency result with OV90, in the experiment with PA-1, in the experiment on Tov-21-G and in the experiment with Tov112D was “inactive” throughout. The result (in experiment [5]; in the experiment with CRL-7250) was inactive. The max response in the experiment with NIH3T3 is -0.979%.
As to `CCCCCn1cc(C(=O)c2cccc3ccccc23)c2ccccc21`, the Potency entry in [8], in [1], in experiment [3], in experiment [4], in [6] and in experiment [7] was “inactive” in each case. The Potency entry in the experiment on C33A, in the experiment with CAOV3, in the experiment with CASKI, in the experiment on Es-2, in the experiment on Hek293T and in the experiment with JEG-3 was “inactive” throughout. In addition, the Potency result in the experiment with OV90, in the experiment with PA-1, with Tov-21-G and in the experiment on Tov112D was “inactive” in each case. Besides, the Potency in the experiment on CRL-7250 is 18.4 µM (active). In the experiment on NIH3T3, the max response was 4.48%.
For `CC(=O)C1CCC2C3CCC4C[C@@H](O)CCC4(C)C3CCC12C` (some centres undefined), the Potency entry in experiment [8], in experiment [2], in experiment [3], in experiment [4], in experiment [6] and in experiment [7] was “inactive” in each case. Besides, the Potency entry in the experiment on C33A, with CAOV3, in the experiment with CASKI, with Es-2, in the experiment with Hek293T and with JEG-3 was “inactive” each time. Further, the Potency result in the experiment on OV90, in the experiment on PA-1, in the experiment with Tov-21-G and in the experiment on Tov112D was “inactive” in each case. The max response with CRL-7250 is 3.25%. Also, in the experiment with NIH3T3, the call was inactive.
For `c1ccc(C2(c3ccccc3)OC[C@@H]([C@H]3CCCCN3)O2)cc1`, the Potency entry in experiment [8], in experiment [1], in [3], in experiment [4], in [6] and in experiment [7] was “inactive” each time. The Potency result in the experiment on C33A, with CAOV3, in the experiment on CASKI, in the experiment on Es-2, with Hek293T and in the experiment with JEG-3 was “inactive” throughout. Besides, the Potency entry in the experiment on OV90, in the experiment with PA-1, in the experiment on Tov-21-G and in the experiment on Tov112D was “inactive” throughout. Further, in experiment [5], the compound was classed as inactive. In addition, the max response in the experiment on CRL-7250 is -2.49%; with NIH3T3 it was 0.771%.
For `CN=C(NS(=O)(=O)c1ccc(Cl)cc1)N1C[C@H](c2ccccc2)C(c2ccc(Cl)cc2)=N1`, the Potency result in experiment [8], in experiment [1], in experiment [2], in [4], in experiment [6] and in experiment [7] was “inactive” in each case. For the same compound, the Potency result with C33A, in the experiment on CAOV3, in the experiment on CASKI, in the experiment on Es-2, with Hek293T and in the experiment on JEG-3 was “inactive” each time. The Potency entry with OV90, in the experiment with PA-1, in the experiment with Tov-21-G and with Tov112D was “inactive” in each case. The outcome (in experiment [5]; in the experiment on CRL-7250) was inactive. Also, the max response in the experiment with NIH3T3 was 4.13%.
In the case of `C=C1C(=O)O[C@@H]2[C@H]3C(=C)[C@@H](O)C[C@H]3C(=C)C[C@@H](O)[C@@H]12`, the Potency result (in experiment [2]; in experiment [3]; in experiment [4]; in [7]; in the experiment with C33A; in the experiment on CAOV3) was “inactive” each time. For the same compound, the Potency entry in the experiment on CASKI, in the experiment on Es-2, with Hek293T, in the experiment on JEG-3, with OV90 and in the experiment on PA-1 was “inactive” throughout. In addition, the Potency entry with Tov112D is “inactive”. The outcome in experiment [5] was inactive. Moreover, in [6], the Potency was 5.32 µM (active). In addition, in the experiment on CRL-7250, the max response is -8.41%.
